PubChem BioAssay (NCI)
Compounds without any hit were thinned out: in the full panel of roughly 83,000, 20% have a hit.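 Cell lines were cultured in 96-well plates, exposed to a single compound concentration, and assessed for percent growth 48 hours later.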 A number with no mark means an inactive call. Activity calls are given as the source filed them. The calls were made as follows: active = growth percent below 10; inactive = the rest.

Experiments:
Experiment in all cases: NCI-60 one-dose screen, 48 h (100 = growth as untreated, 0 = no growth, -100 = all killed)
Conditions in all cases: 10 µM unless noted
EKVX NSCLC = system: EKVX NSCLC
SN12C renal = system: SN12C renal
UO-31 renal = system: UO-31 renal
TK-10 renal = system: TK-10 renal
ACHN renal = system: ACHN renal
CAKI-1 renal = system: CAKI-1 renal
A498 renal = system: A498 renal
CCRF-CEM leukemia = system: CCRF-CEM leukemia
MOLT-4 leukemia = system: MOLT-4 leukemia

| SMILES | growth (EKVX NSCLC) | growth (SN12C renal) | growth (UO-31 renal) | growth (TK-10 renal) | growth (ACHN renal) | growth (CAKI-1 renal) | growth (A498 renal) | growth (CCRF-CEM leukemia) | growth (MOLT-4 leukemia) |
| --- | --- | --- | --- | --- | --- | --- | --- | --- | --- |
| CCOC(=O)c1ccc(C(C)(C)C)cc1 | 114% | 107% | 89.8% | 103% | 110% | 101% | 114% | 113% | 87.1% |
| Nc1cc(N)ncn1 | 102% | 97.1% | 94% | 102% | 102% | 102% | 93.8% |  | 93.5% |
| Cc1cc(CO)c(O)c(CO)c1 | 106% | 111% | 90.9% | 97.1% | 103% | 96.8% | 95.5% |  | 21.4% |
| CCCC(OC(C)=O)c1ccc2c(c1)OCO2 (centres undefined) | 117% | 106% | 86.8% | 106% | 111% | 101% | 96.7% | 105% | 107% |
| ClCc1cccc2c(CCl)cccc12 | 82.2% | 64.5% | 60.4% | 86.8% | 31.5% | 15.2% | 107% | 29.8% | 27.7% |
| N#CCCN1C(=O)CCC1C(=O)O (centres undefined) | 112% | 106% | 101% | 103% | 101% | 102% | 98.9% | 108% | -26.9% (active) |
| OCc1cccnc1 | 107% | 99.2% | 81.7% | 102% | 102% |  | 78.4% |  | 109% |
| CC(=O)c1cc(O)ccc1O | 112% | 97.4% | 88.9% | 93.6% | 110% |  | 90.6% | 73.7% | 92.8% |
| COc1cc(-c2ccc(NC(=O)CC(C)=O)c(OC)c2)ccc1NC(=O)CC(C)=O | 108% | 104% | 86.3% | 115% | 88.6% | 97% | 110% | 100% | 89.5% |
| Cc1[nH]n(-c2ccccc2)c(=O)c1C=NC(=S)C(N)=S | 103% | 105% | 85.2% | 125% | 100% | 97.2% | 93.8% | 94.1% | 102% |
| c1ccc2[nH]c(Cc3nc4ccccc4[nH]3)nc2c1 | 104% | 107% | 95.3% | 122% | 96.2% |  | 98.5% | 27.9% | 110% |
| Cc1cc(C)cc(OCC(=O)O)c1 | 101% | 99.1% | 86.9% | 97.8% |  |  | 105% | 132% | 124% |
| CCOC(=O)CO | 95.6% | 104% | 72.8% | 109% | 109% | 96.5% | 97% | 102% | 86.4% |
| O=C(O)Cc1cccc2ccccc12 | 101% | 121% | 93.6% | 102% | 103% |  | 106% |  | 9.03% (active) |
| CCCCCCCCNC(=O)C(C)C | 99.9% | 95.8% | 99.1% | 98.5% |  | 99.1% | 81.5% | 102% | 107% |
| O=CNCCc1ccccc1 | 97.3% | 90% | 87.8% | 92.4% | 98.5% | 93.8% | 111% | 103% | 96.8% |
| Cc1c(-c2ccc(C3CCCCC3)cc2)nc2ccc(F)cc2c1C(=O)O |  | 45.2% | 34.3% | 74.7% | 43% | -2.23% (active) | 89.7% | 35.7% | 15.2% |
| Clc1cccc(Cl)c1CSc1nc2ccccc2n2cccc12 |  | 102% | 71.8% | 103% | 97.3% | 70.5% | 115% | 100% | 92.9% |
| COc1cc(OC)c(NC(=O)C(Sc2nc(C)cc(C)c2C#N)c2ccccc2)cc1Cl (centres undefined) |  | 98.5% | 102% | 96.3% | 85.8% | 94.6% | 111% | 99.4% | 90.9% |
| Cc1nc(C)c(C(=O)O)cc1C(=O)O | 102% | 125% |  | 112% | 104% | 100% | 89.3% | 103% | 103% |
| Cc1ccc(C)c2c1CCC2=O |  | 102% | 90.6% | 105% | 102% | 95.9% | 56.8% | -32.7% (active) | 121% |
| CC(=O)Nc1ccc(C(=O)c2ccc(S(=O)(=O)Nc3ccccc3)cc2)cc1 | 105% | 98.6% | 85.7% |  | 104% | 106% | 79.2% | 82.8% | 102% |
| CC(=O)NCNC(C)=O |  |  | 105% | 115% | 100% |  | 113% | 93.3% | 87.9% |
| COC1CC(OC(=O)c2ccc([N+](=O)[O-])cc2)C(COC(=O)c2ccc([N+](=O)[O-])cc2)O1 (centres undefined) |  | 98.9% | 95.6% | 124% | 112% |  | 83.5% | 98.1% | 103% |
